According to PubChem BioAssay (NCATS):
Results filed as inconclusive are left out. Activity calls are given as the source filed them. Unless noted, calls come from the whole dose curve.

How the values were obtained:
[1] = qHTS for Inhibitors of the Functional Ribonucleoprotein Complex (vRNP) of Lassa (LASV) Arenavirus: LASV Primary Screen - GLuc reporter signal (AID 1347082; calls by dose curve; tested in HEK293 reporter line; note: nearly all actives have a fitted effect of over 60% in size)
[2] = qHTS for Inhibitors of the Functional Ribonucleoprotein Complex (vRNP) of Lassa (LASV) Arenavirus: Viability assay - alamar blue signal for LASV Primary Screen (AID 1347083; calls by dose curve; tested in HEK293 reporter line; note: nearly all actives have a fitted effect of over 80% in size)
[3] = qHTS for Inhibitors of the Functional Ribonucleoprotein Complex (vRNP) of Lymphocytic Choriomeningitis Arenaviruses (LCMV): Viability assay - alamar blue signal for LCMV Primary Screen (AID 1347085; calls by dose curve; tested in HEK293 reporter line; note: nearly all actives have a fitted effect of over 80% in size)
[4] = target: Nucleoprotein (Lymphocytic choriomeningitis virus (strain Armstrong)) (UniProt P09992); test: qHTS for Inhibitors of the Functional Ribonucleoprotein Complex (vRNP) of Lymphocytic Choriomeningitis Arenaviruses (LCMV): LCMV Primary Screen - GLuc reporter signal (AID 1347086); note: nearly all actives have a fitted effect of over 70% in size

Measured: Potency
Note: series mostly up to about 57 µM.

Nucleoprotein (Lymphocytic choriomeningitis virus (strain Armstrong)), sequence (P09992 whole entry, looked up): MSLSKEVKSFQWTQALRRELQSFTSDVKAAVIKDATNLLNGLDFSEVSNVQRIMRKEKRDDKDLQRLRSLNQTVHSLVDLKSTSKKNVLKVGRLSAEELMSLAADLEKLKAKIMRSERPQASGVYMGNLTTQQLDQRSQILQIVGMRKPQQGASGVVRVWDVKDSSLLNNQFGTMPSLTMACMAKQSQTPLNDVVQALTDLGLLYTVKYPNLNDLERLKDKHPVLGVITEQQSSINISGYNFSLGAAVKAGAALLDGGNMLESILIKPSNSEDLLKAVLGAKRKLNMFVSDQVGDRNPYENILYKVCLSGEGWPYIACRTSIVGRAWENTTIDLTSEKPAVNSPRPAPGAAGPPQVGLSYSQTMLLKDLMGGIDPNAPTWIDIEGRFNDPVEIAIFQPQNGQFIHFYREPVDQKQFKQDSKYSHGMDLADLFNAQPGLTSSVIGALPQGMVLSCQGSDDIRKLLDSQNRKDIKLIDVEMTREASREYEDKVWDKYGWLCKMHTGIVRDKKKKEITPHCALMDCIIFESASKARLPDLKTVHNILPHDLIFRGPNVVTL

CCCCNc1ccc(C(=O)OCCN(CC)CC)cc1
inactive: [1] | [2] | [3] | [4]

C=CCSCC1Nc2cc(Cl)c(S(N)(=O)=O)cc2S(=O)(=O)N1 (stereo not given)
inactive: [1] | [2] | [3] | [4]

Cc1c(-c2ccccc2)oc2c(C(=O)OCCN3CCCCC3)cccc2c1=O
inactive: [1] | [2] | [3] | [4]

Cc1c(Cl)cccc1Nc1ccccc1C(=O)O
inactive: [1] | [2] | [3] | [4]

CC(C)(C)c1ccc(C(O)CCCN2CCC(C(O)(c3ccccc3)c3ccccc3)CC2)cc1 (stereo not given)
inactive: [1] | [2] | [3] | [4]

O=C1NC(=O)[C@@]2(CCOc3ccc(F)cc32)N1
inactive: [1] | [2] | [3] | [4]

CN(C(=O)CCCOc1ccc2[nH]c(=O)ccc2c1)C1CCCCC1
inactive: [1] | [2] | [3] | [4]

C#C[C@]1(OC(C)=O)CC[C@H]2[C@@H]3CCC4=C[C@@H](OC(C)=O)CC[C@@H]4[C@H]3CC[C@@]21C
inactive: [1] | [2] | [3] | [4]

CN1Cc2c(N)cccc2C(c2ccccc2)C1 (stereo not given)
inactive: [1] | [2] | [3] | [4]

C[N+](C)(C)CC[N+]1(C)Cc2c(Cl)c(Cl)c(Cl)c(Cl)c2C1
inactive: [1] | [2] | [3] | [4]

COc1ccc2c(c1)C(=O)N(CCc1ccc(S(=O)(=O)NC(=O)NC3CCCCC3)cc1)C(=O)C2(C)C
inactive: [1] | [2] | [3] | [4]

C/C=C/c1ccc(O)c(OC)c1
inactive: [1] | [2] | [3] | [4]

Nc1nc2ncc(CNc3ccc(C(=O)N[C@@H](CCC(=O)O)C(=O)O)cc3)nc2c(=O)[nH]1
inactive: [1] | [2] | [3] | [4]

CCOC(=O)[C@H](CCc1ccccc1)N[C@H]1CCc2ccccc2N(CC(=O)O)C1=O
inactive: [1] | [2] | [3] | [4]

CCN(CC)CCOC(=O)C(c1ccccc1)c1ccccc1
inactive: [1] | [2] | [3] | [4]

Cc1[nH]c(C)c(Cl)c(=O)c1Cl
inactive: [1] | [2] | [3] | [4]

COc1cc(NS(=O)(=O)c2ccc(N)cc2)ncn1
inactive: [1] | [2] | [3] | [4]

CCCCCCCCCCCCCCNCCO
inactive: [1] | [2] | [3] | [4]

CSc1ccc(/C=C2/C(C)=C(CC(=O)O)c3cc(F)ccc32)cc1
inactive: [1] | [2] | [3] | [4]

CC(=O)OC/C=C(C)/C=C/C=C(C)/C=C/C1=C(C)CCCC1(C)C
inactive: [1] | [2] | [3] | [4]

Cc1ccc(C(=O)Oc2ccc(C(O)CNC(C)(C)C)cc2OC(=O)c2ccc(C)cc2)cc1 (stereo not given)
inactive: [1] | [2] | [3] | [4]

Cc1cc(N)c2cc(NC(=O)Nc3ccc4nc(C)cc(N)c4c3)ccc2n1
inactive: [1] | [2] | [3] | [4]

NS(=O)(=O)c1cc2c(cc1Cl)CN(C1CCCCC1)C2=O
inactive: [1] | [2] | [3] | [4]

COCCc1ccc(OCC(O)CNC(C)C)cc1 (stereo not given)
inactive: [1] | [2] | [3] | [4]

Clc1ccccc1-c1nc(-c2ccncc2)no1
inactive: [1] | [2] | [3] | [4]

O=S1(=O)OC(c2ccc(O)cc2)(c2ccc(O)cc2)c2ccccc21
inactive: [1] | [2] | [3] | [4]

Cc1cccc(Nc2cc(Cl)nc(SCC(=O)O)n2)c1C
inactive: [1] | [2] | [3] | [4]

Clc1ccc(C(Cn2ccnc2)OCc2ccsc2Cl)c(Cl)c1 (stereo not given)
inactive: [1] | [2] | [3] | [4]

NCCc1cnc[nH]1
inactive: [1] | [2] | [3] | [4]

CN1CCN(C2=Nc3ccccc3Sc3ccc(Cl)cc32)CC1
inactive: [1] | [2] | [3] | [4]

CC1CC(=O)NN=C1c1ccc(NCC(C)(C)NCC(O)COc2cc(Cl)ccc2C#N)cc1 (stereo not given)
inactive: [1] | [2] | [3] | [4]

CN(CCCN1c2ccccc2CCc2ccccc21)CC(=O)c1ccc(Cl)cc1
inactive: [1] | [2] | [3] | [4]

COc1ccc(CCC(C)=O)cc1
inactive: [1] | [2] | [3] | [4]

C=CCOc1cc(Cl)ccc1C(=O)NCCN(CC)CC
inactive: [1] | [2] | [3] | [4]

CCN(CC)CCOc1ccccc1C(=O)CCc1ccccc1
inactive: [1] | [2] | [3] | [4]
